In PubChem BioAssay (NCI):
About 83,000 compounds went through this panel and 20% of them were active in at least one assay; those are over-represented in the sample as a whole.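 Cells were grown in 96-well plates and exposed to the test compound at a single concentration for 48 hours; results are reported as percent growth, with values below 10 considered active.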 A number with no mark means an inactive call. Activity calls are given as the source filed them.

Key:
Experiment in all cases: NCI-60 one-dose screen, 48 h (100 = growth as untreated, 0 = no growth, -100 = all killed)
Details in all cases: 10 µM
NCI-H23 lung = test system: NCI-H23 lung
NCI-H226 lung = test system: NCI-H226 lung
NCI-H322M lung = test system: NCI-H322M lung
HOP-62 NSCLC = test system: HOP-62 NSCLC
NCI-H460 lung = test system: NCI-H460 lung
A549/ATCC NSCLC = test system: A549/ATCC NSCLC
786-0 renal = test system: 786-0 renal
COLO 205 colon = test system: COLO 205 colon
NCI-H522 lung = test system: NCI-H522 lung
HOP-92 NSCLC = test system: HOP-92 NSCLC

Work on `C=CC[N+](C)(C)C` yielded a growth (NCI-H23 lung) of 103%, a growth (NCI-H226 lung) of 93.6% and a growth (NCI-H322M lung) of 108%. For the same compound, the growth (HOP-62 NSCLC) was 107%, the growth (NCI-H460 lung) was 104% and the growth (A549/ATCC NSCLC) was 100%. The growth (786-0 renal) was 102% and the growth (COLO 205 colon) was 120%.
`C/C(O)=C(\C=N\C(N)=S)C(=O)Nc1ccccc1` was tested, and the growth (NCI-H23 lung) was 94.5%, the growth (NCI-H226 lung) was 87.1% and the growth (NCI-H322M lung) was 104%. It also gave a growth (HOP-62 NSCLC) of 90.9%, a growth (NCI-H460 lung) of 99.9% and a growth (NCI-H522 lung) of 83.7%. For the same compound, the growth (786-0 renal) was 105% and the growth (COLO 205 colon) was 104%.
For `CCC(C#N)(CC)c1ccccc1`, the growth (NCI-H23 lung) was 99.5%, the growth (NCI-H226 lung) was 99.3% and the growth (NCI-H322M lung) was 99.4%. The growth (HOP-62 NSCLC) was 92.9%, the growth (NCI-H460 lung) was 104% and the growth (A549/ATCC NSCLC) was 111%. It also gave a growth (COLO 205 colon) of 106%.
For `O=C1C=C(O)C(=O)C=C1O`, the growth (NCI-H23 lung) was 94.8%, the growth (NCI-H226 lung) was 114% and the growth (NCI-H322M lung) was 112%. The growth (HOP-62 NSCLC) was 97.9%, the growth (NCI-H460 lung) was 107% and the growth (A549/ATCC NSCLC) was 112%. For the same compound, the growth (786-0 renal) was 107% and the growth (COLO 205 colon) was 94.1%.
`O=C1C[C@H](c2ccccc2)[C@H](c2ccccc2)C1` was tested, and the growth (NCI-H23 lung) was 102%, the growth (NCI-H226 lung) was 97.6% and the growth (NCI-H322M lung) was 99.7%. The growth (HOP-62 NSCLC) was 98.5%, the growth (NCI-H460 lung) was 112% and the growth (NCI-H522 lung) was 79%. For the same compound, the growth (786-0 renal) was 101% and the growth (COLO 205 colon) was 113%.
With `COc1ccc(C(C)C=O)cc1` (centres undefined) the growth (NCI-H23 lung) was 106%, the growth (NCI-H226 lung) was 111% and the growth (NCI-H322M lung) was 122%. It also gave a growth (HOP-62 NSCLC) of 107%, a growth (NCI-H460 lung) of 108% and a growth (A549/ATCC NSCLC) of 105%. It also gave a growth (786-0 renal) of 107% and a growth (COLO 205 colon) of 115%.
For `CC[N+](C)(CC)CCO`, the growth (NCI-H23 lung) was 107%, the growth (NCI-H226 lung) was 92.7% and the growth (NCI-H322M lung) was 104%. For the same compound, the growth (HOP-62 NSCLC) was 92.6%, the growth (NCI-H460 lung) was 105% and the growth (A549/ATCC NSCLC) was 94.1%. For the same compound, the growth (786-0 renal) was 99.5% and the growth (COLO 205 colon) was 114%.
With `Cc1cc2ccccc2c(O)c1C#N` the growth (NCI-H23 lung) was 91.1%, the growth (NCI-H226 lung) was 102% and the growth (NCI-H322M lung) was 119%. It also gave a growth (HOP-62 NSCLC) of 85.5%, a growth (NCI-H460 lung) of 107% and a growth (A549/ATCC NSCLC) of 107%. The growth (COLO 205 colon) was 112%.
In the case of `O=[N+]([O-])c1ccc(Cl)c(S(=O)(=O)O)c1`, the growth (NCI-H23 lung) is reported as 103%, the growth (NCI-H226 lung) is reported as 109% and the growth (NCI-H322M lung) is reported as 136%. For the same compound, the growth (HOP-62 NSCLC) was 103%, the growth (NCI-H460 lung) was 108% and the growth (A549/ATCC NSCLC) was 102%. It also gave a growth (786-0 renal) of 110% and a growth (COLO 205 colon) of 118%.
`CC(C)(C)n1nc(C2CC2)c(Br)c1NC(=O)c1ccccc1F` was tested, and the growth (NCI-H23 lung) was 117%, the growth (NCI-H226 lung) was 102% and the growth (NCI-H322M lung) was 98.3%. The growth (HOP-62 NSCLC) was 92.5%, the growth (NCI-H460 lung) was 102% and the growth (786-0 renal) was 99.6%. For the same compound, the growth (COLO 205 colon) was 104%.
Work on `Cc1ncc(C#N)c(N)n1` yielded a growth (NCI-H23 lung) of 99%, a growth (NCI-H226 lung) of 94.8% and a growth (NCI-H322M lung) of 89.1%. For the same compound, the growth (NCI-H460 lung) was 102%, the growth (HOP-92 NSCLC) was 87.1% and the growth (NCI-H522 lung) was 102%. For the same compound, the growth (A549/ATCC NSCLC) was 106%, the growth (786-0 renal) was 96.4% and the growth (COLO 205 colon) was 107%.
For `O=C(O)c1cccc([N+](=O)[O-])c1`, the growth (NCI-H23 lung) was 95%, the growth (NCI-H226 lung) was 107% and the growth (NCI-H322M lung) was 97.4%. For the same compound, the growth (NCI-H460 lung) was 106%, the growth (HOP-92 NSCLC) was 96% and the growth (NCI-H522 lung) was 112%. The growth (A549/ATCC NSCLC) was 105%, the growth (786-0 renal) was 104% and the growth (COLO 205 colon) was 113%.
For `O=C1N(C[P+](c2ccccc2)(c2ccccc2)c2ccccc2)CCCN1C[P+](c1ccccc1)(c1ccccc1)c1ccccc1`, the growth (NCI-H23 lung) was 109%, the growth (NCI-H226 lung) was 102% and the growth (NCI-H322M lung) was 106%. The growth (NCI-H460 lung) was 107%, the growth (HOP-92 NSCLC) was 79.5% and the growth (NCI-H522 lung) was 108%. It also gave a growth (A549/ATCC NSCLC) of 101% and a growth (786-0 renal) of 103%.
`CCOc1ccc(/C=N/N=C(N)N)cc1OCC` gave a growth (NCI-H23 lung) of 92%, a growth (NCI-H226 lung) of 93.3% and a growth (NCI-H322M lung) of 110%. It also gave a growth (HOP-62 NSCLC) of 106%, a growth (HOP-92 NSCLC) of 99.4% and a growth (NCI-H522 lung) of 99.2%. The growth (786-0 renal) was 100% and the growth (COLO 205 colon) was 107%.
`CCOC(=O)C1OC1c1ccccc1` (centres undefined) was tested, and the growth (NCI-H23 lung) was 98.6%, the growth (NCI-H226 lung) was 100% and the growth (NCI-H322M lung) was 101%. The growth (NCI-H460 lung) was 103%, the growth (HOP-92 NSCLC) was 99.2% and the growth (NCI-H522 lung) was 104%. The growth (A549/ATCC NSCLC) was 102%, the growth (786-0 renal) was 98.3% and the growth (COLO 205 colon) was 102%.
Work on `CC(=O)OC1CC2C(C)(C)OC3CC(=O)OCC32C2CCC3(C)C(=CCC3c3ccoc3)C12C` (centres undefined) yielded a growth (NCI-H23 lung) of 108%, a growth (NCI-H226 lung) of 98.7% and a growth (NCI-H322M lung) of 111%. For the same compound, the growth (NCI-H460 lung) was 108%, the growth (HOP-92 NSCLC) was -13% (active) and the growth (NCI-H522 lung) was 35.6%. For the same compound, the growth (A549/ATCC NSCLC) was 104%, the growth (786-0 renal) was 103% and the growth (COLO 205 colon) was 76.1%.
`N#CSc1cc(S(N)(=O)=O)ccc1N` showed a growth (NCI-H23 lung) of 104%, a growth (NCI-H226 lung) of 108% and a growth (NCI-H322M lung) of 114%. It also gave a growth (HOP-62 NSCLC) of 104%, a growth (NCI-H460 lung) of 114% and a growth (COLO 205 colon) of 113%.
Compound `S=c1nn[nH]c2ccccc12` has a growth (NCI-H23 lung) of 99.6%, a growth (NCI-H226 lung) of 93.8% and a growth (NCI-H322M lung) of 95.6%. The growth (HOP-62 NSCLC) was 98%, the growth (NCI-H460 lung) was 105% and the growth (786-0 renal) was 111%. The growth (COLO 205 colon) was 93.4%.
Compound `CC(C)=CC(=O)OC(=O)C=C(C)C` has a growth (NCI-H23 lung) of 117%, a growth (NCI-H226 lung) of 93.5% and a growth (NCI-H322M lung) of 104%. For the same compound, the growth (HOP-62 NSCLC) was 103%, the growth (NCI-H460 lung) was 106% and the growth (786-0 renal) was 106%. For the same compound, the growth (COLO 205 colon) was 113%.
With `O=C(/C(=N/O)c1ccccc1)c1ccccc1` the growth (NCI-H23 lung) was 105%, the growth (NCI-H226 lung) was 91.2% and the growth (NCI-H322M lung) was 95.8%. The growth (NCI-H460 lung) was 108%, the growth (HOP-92 NSCLC) was 96.6% and the growth (NCI-H522 lung) was 109%. It also gave a growth (A549/ATCC NSCLC) of 98.1%, a growth (786-0 renal) of 98.1% and a growth (COLO 205 colon) of 115%.
`Cc1ccc(CCCC(=O)O)c(C)c1` was tested, and the growth (NCI-H23 lung) was 103%, the growth (NCI-H226 lung) was 93.4% and the growth (NCI-H322M lung) was 102%. It also gave a growth (HOP-62 NSCLC) of 95.7%, a growth (NCI-H460 lung) of 102% and a growth (786-0 renal) of 99.4%. It also gave a growth (COLO 205 colon) of 102%.
`COc1ccc(C(=O)C(Br)C(Br)C(=O)O)cc1` (centres undefined) gave a growth (NCI-H23 lung) of 99.1%, a growth (NCI-H226 lung) of 102% and a growth (NCI-H322M lung) of 94.1%. The growth (HOP-62 NSCLC) was 108%, the growth (NCI-H460 lung) was 104% and the growth (786-0 renal) was 100%. For the same compound, the growth (COLO 205 colon) was 110%.
`O=C(O)CSCSCC(=O)O` gave a growth (NCI-H23 lung) of 99.8%, a growth (NCI-H226 lung) of 95.2% and a growth (NCI-H322M lung) of 108%. For the same compound, the growth (HOP-62 NSCLC) was 91.5%, the growth (NCI-H460 lung) was 104% and the growth (786-0 renal) was 103%. It also gave a growth (COLO 205 colon) of 100%.
